Here are results for 55 compounds from publication PMC4336329 (PLoS ONE, 2015).

The structures appear in SMILES notation. In all, about 310,000 compounds went through this assay and about 14,000 (4.5%) showed an effect of 50% or more. Effects have a minus sign here. The sample holds strong results, similar compounds and a random draw of the others, so the mix is not that of the screen.
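Also: peak tail current of the secondary pulse compared with the same well before compound.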

Chain of human ether-à-go-go-related gene (hERG) potassium channel (Q12809 whole entry, looked up): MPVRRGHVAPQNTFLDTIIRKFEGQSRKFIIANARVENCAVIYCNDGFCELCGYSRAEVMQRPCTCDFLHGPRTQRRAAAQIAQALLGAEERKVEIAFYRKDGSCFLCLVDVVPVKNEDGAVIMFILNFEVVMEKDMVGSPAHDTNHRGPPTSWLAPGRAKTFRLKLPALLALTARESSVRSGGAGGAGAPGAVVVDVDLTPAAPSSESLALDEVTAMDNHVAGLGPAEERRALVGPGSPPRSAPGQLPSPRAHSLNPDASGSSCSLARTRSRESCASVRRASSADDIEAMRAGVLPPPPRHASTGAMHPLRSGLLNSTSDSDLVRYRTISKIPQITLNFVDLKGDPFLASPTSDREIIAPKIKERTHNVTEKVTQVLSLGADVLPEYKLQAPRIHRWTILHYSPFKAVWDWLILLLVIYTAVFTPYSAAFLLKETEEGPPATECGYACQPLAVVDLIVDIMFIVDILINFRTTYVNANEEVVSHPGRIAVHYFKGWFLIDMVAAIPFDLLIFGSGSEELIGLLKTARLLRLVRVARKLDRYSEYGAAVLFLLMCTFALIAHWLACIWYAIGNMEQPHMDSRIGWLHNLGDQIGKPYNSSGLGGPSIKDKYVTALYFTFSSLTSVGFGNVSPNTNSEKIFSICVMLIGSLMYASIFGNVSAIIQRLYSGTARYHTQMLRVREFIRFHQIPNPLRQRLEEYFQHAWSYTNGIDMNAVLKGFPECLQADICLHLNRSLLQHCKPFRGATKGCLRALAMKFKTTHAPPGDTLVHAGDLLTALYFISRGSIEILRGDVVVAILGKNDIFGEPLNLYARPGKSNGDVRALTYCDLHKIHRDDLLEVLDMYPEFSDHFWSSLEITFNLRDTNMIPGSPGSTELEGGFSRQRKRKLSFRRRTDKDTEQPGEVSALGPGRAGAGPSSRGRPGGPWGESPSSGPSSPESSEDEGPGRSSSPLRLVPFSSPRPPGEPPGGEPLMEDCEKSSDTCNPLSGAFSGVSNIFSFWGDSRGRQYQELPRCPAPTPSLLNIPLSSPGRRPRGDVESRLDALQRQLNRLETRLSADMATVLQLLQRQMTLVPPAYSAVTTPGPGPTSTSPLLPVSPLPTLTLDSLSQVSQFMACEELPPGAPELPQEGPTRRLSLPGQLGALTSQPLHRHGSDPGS

The assay concerns the target human ether-à-go-go-related gene (hERG) potassium channel (human, UniProt Q12809). Briefly: primary screen, population patch clamp on CHO cells stably expressing hERG; higher = less effect of the substance.
As to `COCCCN1C(=O)C(=O)/C(=C(/O)c2ccc3c(c2)OCCO3)C1c1ccc(C(=O)OC)cc1` (stereo not shown), the “hERG current change (%, negative = inhibition) at 10uM” value stood at 1.43%.
The figure for `C[n+]1ccc(/C=N/Nc2nc(Cl)c(C#N)c(Cl)c2Cl)cc1.[Cl-]` is 20.2%; for `Cc1ccc2[nH]c(=O)c(CN(CCCN(C)C)C(=S)NCCc3ccccc3)cc2c1` it is -42%.
For `CCOC(=O)CSc1nc2sc3c(c2c(=O)n1-c1ccc(OCC)cc1)CCN(C)C3` the value was -53.9%; for `COc1ccc(NC(=O)c2cccc(N3C(=O)C4C5C=CC(C5)C4C3=O)c2)cc1Cl` (stereo not shown), 2.2%; for `O=C(N/N=C/c1cc([N+](=O)[O-])cc([N+](=O)[O-])c1O)C(O)(c1ccccc1)c1ccccc1`, -4.37%.
As for `COc1ccc(C2C=C(c3ccccc3)Nc3nc(CCCO)nn32)cc1` (stereo not shown), the “hERG current change (%, negative = inhibition) at 10uM” value is -51.8%.
Regarding `COc1cccc(C(C(=O)NC2CCCC2)N(C(=O)c2ccco2)c2ccc(C(C)=O)cc2)c1OC` (stereo not shown), the “hERG current change (%, negative = inhibition) at 10uM” value was found to be -13.3%.
With `CCOc1ccc(NC(=O)CN2CCN(CC(=O)Nc3ccc(F)cc3)CC2)cc1`, the “hERG current change (%, negative = inhibition) at 10uM” value is on record as -77.2%.
The figure for `COc1ccc(-n2c(SCCNCCO)nc3sc4c(c3c2=O)CCCC4)cc1` is -55.7%; for `Cc1ccc(OCC(O)CN2CCCC2)cc1` (stereo not shown) it is 11.5%.
For `COc1cccc(NC(=O)N(CCN(C)C)C(C)c2cccnc2)c1` (stereo not shown) the value was -20.7%; for `Cc1cccc(N2C(=O)NC(=O)/C(=C\c3cc(C)n(-c4sc5c(c4C#N)CCCC5)c3C)C2=O)c1C`, 4.35%; for `Cc1ccccc1NC(=O)c1cccc(S(=O)(=O)N2CCOCC2)c1`, 31.9%.
The figure for `Cn1c(=O)c2c(nc(Sc3ncccn3)n2Cc2ccccc2Cl)n(C)c1=O` is -8.1%; for `COc1ccccc1C(=O)Nc1ccccc1SC` it is -20.3%; for `CCc1c(C)sc(NC(=O)Cc2ccccc2OC)c1C(=O)N1CCOCC1` it is -16.4%.
Consider `COCC1CCN(Cc2cn[nH]c2-c2cc3ccccc3o2)C1` (stereo not shown), for which the “hERG current change (%, negative = inhibition) at 10uM” value was -33.7%.
The figure for `CC(=O)C1C(c2ccc3ncccc3c2)NC(=O)NC1(O)C(F)(F)F` (stereo not shown) is 10.9%.
For `CCOC(=O)N1CCN(C(=O)C2CCN(Cc3nc(-c4ccccc4C)oc3C)CC2)CC1` the value was -58.3%.
Regarding `COc1ccc(NC(=O)c2sc(SC)nc2N)cc1`, the “hERG current change (%, negative = inhibition) at 10uM” value is recorded as -0.0249%.
As for `CCC(C(=O)OCC(=O)c1c(N)n(CC(C)C)c(=O)n(C)c1=O)c1ccccc1` (stereo not shown), the “hERG current change (%, negative = inhibition) at 10uM” value came to -2.13%.
The figure for `COc1cc(Br)cc(CN2CCN(C/C=C/c3ccccc3)CC2)c1O` is -32.1%.
For `CN1C(=O)/C(=N\OC(=O)c2ccccc2Cl)c2ccccc21` the value was -42.8%.
Regarding `O=C(CCCCCBr)N1CCC(CC2CC(c3cccc(Br)c3)=NO2)(C(=O)NCC2CCCCC2)CC1` (stereo not shown), the “hERG current change (%, negative = inhibition) at 10uM” value is listed as -69%.
As for `CCN(CC)C(=O)CSc1nnc2sc3ccccc3n12`, the “hERG current change (%, negative = inhibition) at 10uM” value is on record as 14.8%.
For `Cc1ccc(CS(=O)Cc2ccc(C(=O)NC3CCCCC3)o2)cc1` (stereo not shown) the value was 2.31%.
For `COc1ccc(C(=O)N/C(=C\c2cccc3ccccc23)C(=O)N2CCN(C)CC2)cc1` the value was -65.6%; for `COc1ccc(Cn2c(C(F)(F)F)ccc(C(N)=O)c2=O)cc1`, 1.62%.
For `Cc1cc(Nc2ccc(Cl)cc2)n2nnnc2n1` the value was 7.83%.
`O=C(c1ccccc1Cc1ccccc1)N1CCN(S(=O)(=O)c2ccccc2)CC1`: the “hERG current change (%, negative = inhibition) at 10uM” value was -6.88%.
For `CSc1ncccc1C(=O)N1CCCC(N2CCN(c3ccccc3F)CC2)C1` (stereo not shown) the value was -12.4%; for `CCc1ccccc1NC(=O)CN(C)S(=O)(=O)c1ccc(-c2ccc(=O)[nH]n2)s1`, -74.8%; for `Br.COc1cccc(C(=O)CSc2nccn2C)c1`, 24.2%.
Turning to `COc1ccc(C2c3c(ncn(CCCO)c3=N)Oc3ccc4ccccc4c32)cc1OC` (stereo not shown), the “hERG current change (%, negative = inhibition) at 10uM” value was -28.8%.
The figure for `COc1cccc2cc(-c3csc(NC(=O)CCC(=O)NCCCN4CCC(C)CC4)n3)c(=O)oc12` is -51.9%; for `CCOc1cccc2sc(N(CCN(CC)CC)C(=O)c3ccc(S(=O)(=O)N4CCCCC4)cc3)nc12.Cl` it is -62.4%; for `CCOC(=O)N1CCC(NC(=O)CS(=O)Cc2nc(-c3ccc(C)cc3)oc2C)CC1` (stereo not shown) it is -2.4%.
As to `COc1ccc(NC(=S)N(CCN(C)C)C(C)c2ccco2)cc1` (stereo not shown), the “hERG current change (%, negative = inhibition) at 10uM” value is listed as -16.6%.
`O=C(O)[C@H]1CCCN1S(=O)(=O)c1cccc2cccnc12`: the “hERG current change (%, negative = inhibition) at 10uM” value is given as 0.132%.
For the compound `COc1ccccc1Cn1c(-c2ccco2)nc2nc3ccccc3nc21`, the “hERG current change (%, negative = inhibition) at 10uM” value is -4.67%.
The figure for `Cc1ccc(NC(=O)C(C)OC(=O)CCNS(=O)(=O)c2ccc(C)cc2)cc1` (stereo not shown) is -16.5%; for `COc1ccc(C(=O)NNC(=O)CN(C)S(=O)(=O)c2ccc(Cl)cc2)c(OC)c1OC` it is -49.7%.
On to `O=C(Nc1cc(Cl)cc(Cl)c1)c1cccc(OC(F)F)c1`, for which the “hERG current change (%, negative = inhibition) at 10uM” value is recorded as -2.79%.
Regarding `O=C(CSc1nnc(-c2cccs2)o1)N1CCCc2ccccc21`, the “hERG current change (%, negative = inhibition) at 10uM” value is listed as 3.02%.
`CCOC(=O)c1cnc2c(OC)cccc2c1N1CC(C)CC(C)C1` (stereo not shown): the “hERG current change (%, negative = inhibition) at 10uM” value is recorded as -17.1%.
The figure for `CCN1C(=C(C#N)C#N)C=Cc2ccccc21` is 15.8%.
As to `O=C(CSc1ccc2nnc(-c3ccccn3)n2n1)Nc1ccc2c(c1)OCO2`, the “hERG current change (%, negative = inhibition) at 10uM” value came to -33.7%.
The figure for `O=C(CSc1ccc2nnc(-c3cccnc3)n2n1)NCC1CCCO1` (stereo not shown) is -9.66%; for `CCc1cccc2c1Sc1ccccc1CC2N1CCNCC1.CS(=O)(=O)O` (stereo not shown) it is -31.1%.
For `CCOc1ccc(S(=O)(=O)N2CCN(CN3C(=O)CC4(CCCC4)C3=O)CC2)cc1` the value was -8.79%; for `O=C(CN1CCOCC1)N/N=C/c1ccccc1`, -14.4%; for `O=C(N/C(=C\c1ccc([N+](=O)[O-])cc1)C(=O)N1CCCCC1)c1ccccc1`, -76.9%.
The figure for `Cc1ccc(NC(=O)Cn2cnc3cc([N+](=O)[O-])ccc3c2=O)cc1` is 0.77%.
For the compound `OC1(c2ccc3c(c2)OCO3)CCN(Cc2ccccn2)CC1`, the “hERG current change (%, negative = inhibition) at 10uM” value was -6.96%.
